Reference: PMC5540273 (PLoS ONE, 2017)

Assays:
Conditions in all cases: concentration: 1 μM, replicates: in singlicate; n = 1
TSSK1B = tested on: TSSK1B
TSSK3 = tested on: TSSK3
TTK = tested on: TTK
TXK = tested on: TXK
[1] = tested on: TYK2(JH1domain-catalytic)
[2] = tested on: TYK2(JH2domain-pseudokinase)
TYRO3 = tested on: TYRO3
ULK1 = tested on: ULK1
ULK2 = tested on: ULK2
ULK3 = tested on: ULK3
VEGFR2 = tested on: T1, VEGFR2
T1 construct: gene KDR

VPS34 = tested on: T2, VPS34
T2 construct: gene PIK3C3

VRK2 = tested on: VRK2
WEE1 = tested on: WEE1
WEE2 = tested on: WEE2
WNK1 = tested on: WNK1
WNK2 = tested on: WNK2
WNK3 = tested on: WNK3
WNK4 = tested on: WNK4
YANK1 = tested on: T3, YANK1
T3 construct: gene STK32A
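Note: KINOMEscan kinase panel screen.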

| Structure (SMILES) | %Inh (TSSK1B) | %Inh (TSSK3) | %Inh (TTK) | %Inh (TXK) | %Inh [1] | %Inh [2] | %Inh (TYRO3) | %Inh (ULK1) | %Inh (ULK2) | %Inh (ULK3) | %Inh (VEGFR2) | %Inh (VPS34) | %Inh (VRK2) | %Inh (WEE1) | %Inh (WEE2) | %Inh (WNK1) | %Inh (WNK2) | %Inh (WNK3) | %Inh (WNK4) | %Inh (YANK1) |
| --- | --- | --- | --- | --- | --- | --- | --- | --- | --- | --- | --- | --- | --- | --- | --- | --- | --- | --- | --- | --- |
| COc1ccc(-c2coc3ccc(-c4nnc(C)o4)cc23)cc1 | 0% | 0% | 0% | 0% | 0% | 0% | 0% | 0% | 0% | 0% | 0% | 0% | 0% | 0% | 4% | 0% | 32% | 0% | 0% | 0% |
| CC(=O)c1cccc(NC(=O)NC2CCN(c3ccnc(Nc4ccc(F)cc4)n3)C2)c1 (stereo not shown) [GSK1379710] | 39% | 32% | 23% | 16% | 26% | 22% | 0% | 2% | 4% | 10% | 8% | 10% | 19% | 19% | 10% | 10% | 0% | 49% | 22% | 12% |
| CS(=O)(=O)CCNCc1nc(-c2ccc3ncnc(Nc4ccc(OCc5ccccc5)c(Cl)c4)c3c2)cs1.Cl [GW582764] | 19% | 8% | 0% | 6% | 30% | 35% | 0% | 5% | 0% | 3% | 0% | 0% | 50% | 0% | 16% | 6% | 13% | 45% | 60% | 0% |
| Cn1cncc1-c1cc2c(Nc3ccc(OCc4ccccc4)cc3)ncnc2cn1 [GW281179] | 18% | 10% | 7% | 21% | 96.8% | 27% | 0% | 0% | 0% | 0% | 0% | 0% | 0% | 2% | 0% | 7% | 7% | 25% | 14% | 0% |
| CSc1ccc(-c2nc3n(c2-c2ccncc2)CCC3)cc1 [SKF-105561] | 0% | 0% | 14% | 11% | 0% | 0% | 0% | 18% | 0% | 33% | 11% | 19% | 3% | 0% | 7% | 24% | 21% | 30% | 3% | 0% |
| Cc1ccc(NC(=O)c2ccc(Cl)cc2)cc1-c1ccc(C(=O)Nc2ccncc2)cc1 [GSK1398467] | 18% | 6% | 0% | 8% | 0% | 17% | 0% | 0% | 0% | 0% | 0% | 0% | 27% | 0% | 8% | 0% | 0% | 31% | 22% | 2% |
| O=C1NC(=O)C(c2ccc(Cl)cc2)=C1Nc1ccc(O)cc1 [SB-340867] | 0% | 0% | 100% | 18% | 0% | 0% | 0% | 0% | 0% | 10% | 0% | 2% | 0% | 0% | 0% | 0% | 48% | 0% | 0% | 0% |
| COC(=O)C(Cc1ccccc1)NC(=O)NC1CCN(c2ccnc(Nc3ccc(F)cc3)n2)C1 (stereo not shown) [GSK1379714] | 0% | 21% | 0% | 0% | 33% | 19% | 0% | 0% | 0% | 0% | 7% | 3% | 38% | 0% | 13% | 3% | 46% | 38% | 45% | 0% |
| COC(=O)C(NC(=O)NC1CCN(c2ccnc(Nc3ccc(F)cc3)n2)C1)c1ccccc1 (stereo not shown) [GSK1379712] | 14% | 23% | 3% | 0% | 13% | 22% | 0% | 0% | 3% | 4% | 14% | 0% | 24% | 9% | 0% | 22% | 28% | 36% | 25% | 0% |
| CC(C)c1cc(-c2ccc3c(N)n[nH]c3c2)nc(N)n1 [GSK2250882] | 6% | 20% | 10% | 0% | 20% | 2% | 0% | 6% | 0% | 9% | 0% | 9% | 4% | 11% | 6% | 0% | 0% | 3% | 0% | 20% |
| Fc1ccc(-c2nc3n(c2-c2ccncc2)CCS3)cc1 [GI98581] | 0% | 22% | 0% | 0% | 8% | 11% | 0% | 2% | 0% | 0% | 0% | 21% | 0% | 3% | 7% | 0% | 7% | 13% | 2% | 13% |
